Screens as filed in PubChem BioAssay.
MCF10A rerep: inducers of DNA re-replication in MCF 10A breast cells; MCF 10A DNA re-replication, Hoechst nuclear intensity, 48 h; Potency, µM (doses to about 46.1 µM), for inactives: at the top dose activity, positive = re-replication, actives largely listed as activators; 350,000 compounds, 2.9% hits; AID 624296; note: % of control where 0% means no effect; nearly all actives have a fitted effect of over 50% in size
PTAP TSG101 blk: blocks PTAP/TSG101 interaction to inhibit HIV-1 budding. Q99816. Fluorescence polarization, FITC-PTAP peptide / Tsg101 binding. Potency, µM (series often up to 115 µM), for the others: at the highest dose activity change, negative = inhibition, actives largely listed as inhibitors. 340,000 tested, under 10 active. AID 493005; active = well fitted inhibition curve with a large enough effect in the main read-out, with a control signal flat, not every such curve was filed as active; inconclusive = small, poorly fitted or top-dose-only effect, or effect the other way, or a change in a side signal; inactive = no such curve, though single readings can be large or run the other way; note: % of control where 0% means no effect
Target sequence (Q99816 whole entry, looked up): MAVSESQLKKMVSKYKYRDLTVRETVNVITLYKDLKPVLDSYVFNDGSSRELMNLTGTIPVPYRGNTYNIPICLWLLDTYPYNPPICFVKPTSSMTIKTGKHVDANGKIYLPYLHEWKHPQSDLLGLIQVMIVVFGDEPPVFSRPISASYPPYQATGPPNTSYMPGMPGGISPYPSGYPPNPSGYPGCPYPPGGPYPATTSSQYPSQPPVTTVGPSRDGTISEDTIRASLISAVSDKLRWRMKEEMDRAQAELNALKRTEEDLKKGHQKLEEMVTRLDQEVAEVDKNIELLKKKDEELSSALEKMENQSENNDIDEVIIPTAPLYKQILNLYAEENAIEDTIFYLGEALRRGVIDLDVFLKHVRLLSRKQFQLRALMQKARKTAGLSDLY
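Fluorescence anisotropy tracks displacement of a FITC-tagged PTAP peptide (50 nM) from the Tsg101 binding domain (10 uM), following a 20 min room-temperature incubation at pH 7.5.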
KB-V1 MDR tox: KB-V1 MDR subline cytotoxicity | KB-V1 MDR cells viability, CellTiter-Glo, 72 h | 400,000 compounds, 3.4% hits | Potency, µM (series often up to 46.1 µM), most hits filed as cytotoxic; note: % is set by controls: 0 for no effect and ±100 for the full control effect; nearly all actives have a fitted effect of over 60% in size
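Readout: CellTiter-Glo luminescence, 10 min after addition. Cells: KB-V1 MDR subline, 72 h at 37 degrees C with compound. Analysis: corrected, normalized data fitted to concentration-effect curves.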
KB-3-1 cytotox: KB-3-1 parental cell cytotoxicity. 400,000 compounds, 1.4% hits. Potency, µM (titrated, usually from 46.1 µM), usual class: cytotoxic. KB-3-1 viability, CellTiter-Glo ATP luminescence, 72 h; note: % is set by controls: 0 for no effect and ±100 for the full control effect; nearly all actives have a fitted effect of over 60% in size
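Viability of parental KB-3-1 cells, measured by CellTiter-Glo luminescence, followed a 72 h incubation at 37 °C with pinned compounds in phenol-red-free DMEM containing 10% FBS.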
PINK1 expr mod: changes PINK1 expression; PINK1 immunofluorescence, high-content cytometry, 24 h; Potency, µM (titrated, usually from 76.6 µM), without a hit: at the top dose activation (PINK1 increase), hits mostly activators; 410,000 compounds, 0.2% hits; AID 624263; active = well fitted activation curve with a large enough effect; inconclusive = small, poorly fitted or top-dose-only effect; cell line not stated here; note: % of control where 0% means no effect; nearly all actives have a fitted effect of over 65% in size
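Cells are seeded, rested 12 hours, then given compound at five concentrations or DMSO for 24 hours. After fixation, blocking and antibody staining, PINK1 amount and mitochondrial localization are scored; CCCP serves as control.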
SW480 rerep: inducers of DNA re-replication in SW480 colon cancer cells; SW480 DNA re-replication, Hoechst DNA content imaging, 48 h; Potency, µM (top dose mostly 46.1 µM), for the others: at the top dose re-replication activation, actives largely listed as activators; 340,000 compounds, 1.8% hits; note: % of control where 0% means no effect; nearly all actives have a fitted effect of over 55% in size
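Treated cells incubate 48 hr (37 C, 5% CO2), are stained 40 min with Hoechst, and nuclear fluorescence is enumerated; a rise in nuclei with high DNA signal marks re-replication.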
Numbers without * were called inactive; i = inactive; ? = inconclusive; . = not tested or not shown; [ ] = remark or other dose. Shown are actives, neighbours in structure and some others; about 6.8% of the full set was active somewhere. Unless noted, calls come from the whole dose curve; as a rule, active = well fitted curve in the direction sought with a large enough effect; inconclusive = small, poorly fitted or top-dose-only effect, or another doubt; inactive = no such curve, though single readings can be large; an effect the other way counts as inactive or inconclusive. Potency is the fitted concentration of half-maximal effect.

SMILES	MCF10A rerep	PTAP TSG101 blk	KB-V1 MDR tox	KB-3-1 cytotox	PINK1 expr mod	SW480 rerep
CN(C)CCNC(=O)c1ccc2c(=O)n(Cc3ccc(Cl)cc3)c(=S)[nH]c2c1	?	-4%	i	i	-3%	23µM*
C=CCn1c(-c2oc3nc(-c4ccccc4)cc(-c4ccccc4)c3c2N)n[nH]c1=S	7.3µM*	5%	9.2µM*	i	5%	8.2µM*
CCn1cc(C(=O)NCc2ccco2)c(=O)c2cc(F)c(N3CCN(C(=O)c4ccco4)CC3)cc21	13µM*	-5%	i	i	-1%	-2%
Cc1nnc(N2CCCC(C(=O)NCCc3ccc(Cl)cc3)C2)c2nn(-c3ccccc3)c(C)c12 (stereo not drawn)	.	.	i	i	1%	.
COc1ccc(C2c3cc4c(cc3OC(N3CCOCC3)C2C)OCO4)c(OC)c1 (stereo not drawn)	2.9µM*	-12%	?	4.6µM*	-4%	?
Cc1nc(N2CCN(C)CC2)c2sc(=S)n(-c3ccccc3)c2n1	8%	-2%	i	i	2%	2%
Cc1ccc(S(=O)(=O)Nc2ccc(O)c3cccnc23)cc1	?	-2%	i	i	-1%	23µM*
CSc1nnc(CSCc2ccc(Cl)cc2Cl)n1-c1ccccc1	11µM*	-10%	?	i	3%[38.3 µM]	19%
N#Cc1c(N)n(CCCN2CCOCC2)c2nc3ccccc3nc12	?	-11%	i	i	1%	?
O=C(c1c(F)cccc1F)N(Cc1ccccn1)C1CCCC1	-6%	-7%	21µM*	i	-1%[38.3 µM]	-5%
COc1ccccc1NC(=O)c1ccc(-c2nc(COc3ccc(C)cc3)c(C)o2)cc1	.	.	?	i	2%	.
O=C(N/N=C(\CC(=O)c1cccs1)C(F)(F)F)c1ccncc1	?	-5%	?	i	-1%	7.3µM*
Cc1cccc(NNC(=O)C(=O)NNc2cccc(C)c2)c1	6.5µM*	-2%	i	?	6%	-7%
O=C(C1CCCN(Cc2ccccc2)C1)N1CCc2ccccc2C1 (stereo not drawn)	13%	-1%	23µM*	i	?	5%
Cc1ccc2oc(-c3cccc(NC(=O)c4cc(-n5cnnc5)ccc4Cl)c3)nc2c1	8.2µM*	3%	i	i	?	?
COc1cc(C2c3cc4c(cc3C(O[C@@H]3OC5COC(c6cccs6)OC5C(O)C3O)C3COC(=O)C23)OCO4)cc(OC)c1O (stereo partly drawn)	?	.	.	.	.	14%
O=C(c1ccccc1Cl)N1CCc2ccccc2C1	5%	0%	i	i	0%[38.3 µM]	-7%
CCN1C(=O)c2ccccc2Sc2ccc(NC(=O)N3CCN(c4cc(C)ccc4C)CC3)cc21	.	.	.	.	5%	.
CCCN(c1ccc(C(C)C)cc1)S(=O)(=O)c1ccc2c(c1)oc(=O)n2CC(=O)OCC	.	.	i	i	-1%	.
COc1cccc2sc(NC(=O)CS(=O)(=O)c3ccc(C)cc3)nc12	.	.	i	i	0%	.
CCCCn1c(NC(=O)c2ccco2)c(S(=O)(=O)c2ccc(C)cc2)c2nc3ccccc3nc21	8.2µM*	2%	?	i	1%	?
C/C(=N\NC(=O)c1cccc(Cl)c1)C1C(=O)c2ccccc2C1=O	?	-3%	9.2µM*	23µM*	40µM*	3.7µM*
Cc1coc2c(C)c3oc(=O)c(CCC(=O)N4CCCCC4)c(C)c3cc12	.	.	.	.	1%	.
Cc1ccsc1C(=O)NCCC(c1ccccc1)c1ccccc1	?	-1%	i	i	26%	7%
CCN(CC)C(=O)[C@H]1C[C@H](CC(=O)NC/C=C(\C)CCC=C(C)C)C(=O)N2CCc3c([nH]c4cc(-c5ccco5)ccc34)[C@]12C	21µM*	-3%	?	?	?	17%[9.22 µM]
